Only some compounds are listed: those with a hit (about 32% of all), similar ones and a draw of the others.
CYP2C9 act: activators of human CYP2C9; P11712; recombinant CYP2C9, luciferin-H conversion, luminescence; hits give high values; factor 1 = untreated enzyme, 0 = blocked; activation factor at 5 µM; 96,000 compounds, 1.4% hits; AID 1024;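 active means activation factor of 2 or more for CYP2C9 at a 5 µM dose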
PostGolgi yeast: growth inhibition of a yeast mutant, post-Golgi transport screen; post-Golgi transport phenotypic cell assay; inhibition, % at 10 µM; 98,000 compounds, 0.9% hits; AID 739;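 further: yeast cells grown in 1536-well plates; yeast grown about 18 h at 30C before absorbance read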
PostGolgi ctrl: growth of the yeast control strain, post-Golgi counter-screen; efflux-deficient yeast background strain, growth absorbance A615, 16 h; inhibition, % at 10 µM; 98,000 compounds, 5% hits; AID 738
CYP2C19 act: increases human CYP2C19 enzyme activity; activation factor at 5 µM; 96,000 tested, under 10 active; P33261; AID 1025; recombinant CYP2C19, luciferin-H EGE luminescence; hits give high values; 0 = fully inhibited enzyme, 1 = untreated enzyme;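 active means activation factor of at least 2 at 5 µM in the primary screen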
Target sequence (P33261 whole entry, looked up): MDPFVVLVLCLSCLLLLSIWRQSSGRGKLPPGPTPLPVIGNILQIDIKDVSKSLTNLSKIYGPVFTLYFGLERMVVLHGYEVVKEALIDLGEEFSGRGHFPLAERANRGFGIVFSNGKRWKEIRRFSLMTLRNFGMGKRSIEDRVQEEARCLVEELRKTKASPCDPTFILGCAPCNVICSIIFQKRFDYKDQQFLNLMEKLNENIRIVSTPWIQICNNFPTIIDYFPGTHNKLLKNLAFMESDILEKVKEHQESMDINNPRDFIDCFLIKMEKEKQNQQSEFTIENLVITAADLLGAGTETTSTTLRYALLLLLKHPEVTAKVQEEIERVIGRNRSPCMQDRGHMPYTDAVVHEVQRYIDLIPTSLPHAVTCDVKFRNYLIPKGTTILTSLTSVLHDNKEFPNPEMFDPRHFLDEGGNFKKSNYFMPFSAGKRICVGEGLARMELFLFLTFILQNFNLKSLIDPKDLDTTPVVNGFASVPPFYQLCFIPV
CYP2C9 inhib: inhibitors of human CYP2C9 | P11712 | CYP2C9 Supersomes, luciferin-H conversion, luminescence | inhibition, % at 5 µM | 96,000 compounds, 20% hits;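 active means blocking of liver enzyme CYP2C9 beyond about 50% at 5 µM, limit read from the data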
CYP2C19 inh: blocks human cytochrome P450 2C19; P33261; CYP2C19 Supersomes, luciferin-H EGE luminescence, 30 min; inhibition, % at 5 µM; 96,000 compounds, 21% hits; AID 778;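 active means CYP2C19 inhibition above a set limit at 5 µM in the primary screen, cut at about 50% in these data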
Hits are given with their value; . = inactive; / = not tested or not shown. Unless noted, no stated cut-off is given here; in the data, active means inhibition above about 30%; inactive means the rest.

SMILES	CYP2C9 act	PostGolgi yeast	PostGolgi ctrl	CYP2C19 act	CYP2C9 inhib	CYP2C19 inh
Cc1ccc(S(=O)(=O)/N=C(\N)Nc2nc(C)c3ccc(C)cc3n2)cc1	.	.	.	.	.	.
[2H]c1c([2H])c([2H])c(-c2nc(N3CCCCCC3)sc2C(=O)c2ccccc2)c([2H])c1[2H]	.	.	.	.	.	.
Cc1ccc(NC(=O)CN2CCC(C(=O)c3ccc4c(c3)OCCO4)CC2)cc1	.	.	.	.	.	85
Cc1ccc(C2=CSC3=NCCN23)c(C)c1	.	.	.	.	.	56
CCOc1ccc2nc(NC(=O)CSc3nnnn3C3CCCCC3)sc2c1	.	.	42.5	.	.	.
CCOc1cc(NC(=S)Nc2ccccc2OC)c(OCC)cc1NC(=O)c1ccccc1C	.	.	.	.	.	.
COCCCNC(=O)CCn1c(=O)c2ccccc2n(CC(=O)Nc2ccccc2C)c1=O	.	.	.	.	.	.
CCc1ccc(Nc2ncc3c(n2)CC(c2ccc(OC)cc2)CC3=O)cc1 (configuration not stated)	.	.	.	.	79	.
O=C(c1ccncc1)N(Cc1cc2ccccc2[nH]c1=O)C1CCCCC1	.	.	.	.	74.2	90.4
O=c1[nH]cnc2c1cnn2Cc1ccccc1	.	.	.	.	.	.
Cc1occc1C(=O)Nc1ccc2c(c1)CCC2	.	.	.	.	.	.
COC(=O)c1cc(OC)c(OC)cc1N=CC1=C(O)CC(C)(C)CC1=O	.	.	.	.	.	.
Cc1cccn2c(=O)c3cc(C(=O)NCCCN4CCCC4=O)n(C)c3nc12	.	.	.	.	.	51.2
CCOc1ccc(-c2csc(N)c2C(=O)OC)cc1	.	.	.	.	71	66
CC1CN(C(=O)c2ccc(COCC(F)(F)F)o2)CC(C)O1 (configuration not stated)	.	.	.	.	.	.
COc1ccc(CCNC(=O)c2ccc(Cl)cc2)cc1	.	.	.	.	.	.
COc1ccc(-c2nc3ccccc3n2Cc2ccccc2)cc1	.	.	55	.	96	76
CCc1cccc2c(C(=O)COC(=O)c3nn(C)c(=O)c4ccccc34)c[nH]c12	.	.	.	.	88	94
C=CCNC(=O)CN(c1ccc(F)cc1)S(=O)(=O)c1ccc(OC)cc1	.	.	.	.	64	92
COc1ccc(NCc2nnc(SCC(=O)Nc3ccccc3OC)o2)cc1	.	.	.	.	.	.
CCC1(N(C(C)=O)c2ccc(OC)cc2)C(=O)c2ccccc2C1=O	.	.	.	.	.	.
COc1cccc(C(=O)Cn2c(=O)n(CC3CCCO3)c(=O)c3ccccc32)c1 (configuration not stated)	.	.	.	.	.	.
CCN(CC)CCCOc1ccc(C)cc1Br	.	.	.	.	.	.
COc1ccc(N2C(=O)CSC23C(=O)N2CCCc4cccc3c42)cc1 (configuration not stated)	.	.	.	.	.	.
Clc1cccc(Cl)c1Cn1cnc2c(NCc3ccco3)ncnc21	.	.	.	.	.	.
SMILES	CYP2C9 act	PostGolgi yeast	PostGolgi ctrl	CYP2C19 act	CYP2C9 inhib	CYP2C19 inh
C=CCONC(=O)c1cc(OCC(F)(F)F)ccc1OCC(F)(F)F	.	.	.	.	87.3	.
O=C(COC(=O)c1cccc(S(=O)(=O)N2CCN(c3ccccc3)CC2)c1)NCc1ccco1	.	.	.	.	.	78
O=C(COc1ccc(Br)cc1CO)Nc1ccccc1F	.	.	.	.	67	95
Cn1nnnc1SCc1cn2cccnc2n1	.	.	.	.	.	.
COc1cc(C2=NOC(C(=O)Nc3ccc(C(C)=O)cc3)C2)cc(OC)c1OC (configuration not stated)	.	.	.	.	.	.
CCC(=O)Nc1cccc(Oc2nc(C)cc(C)c2C#N)c1	.	.	.	.	.	.
NC(=O)C1CCN(C(=O)CSc2nc3ccccc3[nH]2)CC1	.	.	.	.	.	.
Cc1ccccc1/C(N)=N/OC(=O)/C=C/c1ccccc1	.	.	.	.	.	.
Cc1cc(C)cc(NC(=S)N2CCC(c3nc4ccccc4s3)CC2)c1	.	.	.	.	.	.
CCOC(=O)C(=O)Nc1ccc(S(=O)(=O)N2CCOCC2)cc1OC	.	.	.	.	.	.
CCOc1ccc(-c2nnn(CC(=O)NCc3ccc(F)cc3)n2)cc1OCC	.	.	.	.	.	65
CCOC(=O)C1CCCN(Cc2nc(N)nc(Nc3ccc(Cl)cc3)n2)C1 (configuration not stated)	.	.	.	.	67	63
COc1cc(NC(=O)C2CC(c3cccc(OC)c3OC)=NO2)cc(OC)c1OC (configuration not stated)	.	.	.	.	.	61
CCOC(=O)CSc1nc2ccc(N3CCOCC3)cc2c(=O)n1Cc1ccc2c(c1)OCO2	.	.	.	.	75	81
CCn1c(SCc2nc3ccccc3[nH]2)nnc1-c1ccccc1OC	.	.	.	.	70	100
CN(C)c1nc(Oc2ccc(=O)[nH]n2)nc(N2CCCCC2)n1	.	.	.	.	.	.
Cc1nc(/N=C\N(C)C)sc1C(=O)Nc1ccccc1	.	.	.	.	.	.
Cc1c(C(=O)O)oc2ccc(S(=O)(=O)N(CC(C)C)CC(C)C)cc12	.	.	.	.	.	.
Cc1ccc2[nH]c(=O)c(C(c3nnnn3CC3CCCO3)N3CCCc4ccccc43)cc2c1 (configuration not stated)	.	.	.	.	60	.
Cc1ccc(NC2=CC(=O)CC(C)(C)C2)c(N)c1	.	.	38	.	.	.
COC(=O)c1cc(C)sc1NC(=O)C1CC=CCC1C(=O)O (configuration not stated)	.	.	.	.	.	.
Cc1ccc(C(=O)COc2nc(C)cc(C)c2C#N)cc1	.	.	.	.	.	.
O=C(c1ccc(=O)n(Cc2ccccc2)n1)N1CCN(C/C=C/c2ccccc2)CC1	.	.	.	.	92	69
N#Cc1c(NCCN)nc(NCc2ccccc2)c2c1CCN(Cc1ccccc1)C2	.	/	/	.	95	88
O=C(CCCC(=O)N(CC(=O)NC1CCCCC1)Cc1ccc2c(c1)OCO2)Nc1ccccn1	.	.	.	.	64	65
COc1ccc(S(=O)(=O)N2CCN(CC(=O)Nc3cc(OC)cc(OC)c3)CC2)cc1	.	.	.	.	.	.
CCN(CC)C(=O)Cn1cnc2sc(C(=O)Nc3cc(OC)c(OC)c(OC)c3)c(C)c2c1=O	.	.	.	.	92	79
Cc1ccc(S(=O)(=O)n2ccnc2)cc1C	.	.	.	.	.	.
N#CC1=C(SCc2ccccc2)NC2=C(C(=O)CCC2)C1c1ccc2c(c1)OCO2 (configuration not stated)	.	.	.	.	.	.
